Bioassay records as filed in PubChem BioAssay.
Sampled rows, rich in hits. Any-hit rate of the full collection: about 7.8%.
MITF inhib = inhibitors of MITF, primary screen, MITF inhibitor project, cell-based, luminescence; hit rate 0.28% among 37,000; inhibition, % (no concentration beside the values); TRPM1 promoter luciferase, 24 h; AID 2240, 2010; in the data active = inhibition above about 85%; inconclusive = no clear call, values can overlap the other calls; inactive = below about 68%;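 also: human melanocyte line stably carrying TRPM1 promoter luciferase reporter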
NOMO-1 viab = NOMO-1 AML cell viability reduction, primary screen, STK33 inhibitor project, CellTiter-Glo luminescence; hit rate 7.5% among 37,000; NOMO-1 AML viability, 72 h; inhibition, % (test concentration not listed); in the data active = inhibition above about 80%; inconclusive = no clear call, values can overlap the other calls
Hedgehog inh = Hedgehog pathway signaling inhibitors, primary screen, luminescence, Shh-LIGHT2 cells, Gli-luciferase. Shh-LIGHT2 Gli-luciferase reporter, 30 h. inhibition, % (concentration not given with the values). hit rate 2.1% among 22,000;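 active = mean inhibition across valid replicates above about 65%, limit read from the data; inconclusive = mean under the limit, yet half or more replicates past it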;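 also: pathway switched on by Shh-conditioned medium diluted 1 in 25 in low serum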
Hits are given with their value; - = inactive; ? = inconclusive; . = not tested or not shown.

SMILES	MITF inhib	NOMO-1 viab	Hedgehog inh
CC[n+]1ccc(C)c2cc(C(F)(F)F)ccc21	-	-	.
O=C(CCn1cnc2ccccc2c1=O)Nc1ccc(F)cc1	-	-	.
Cc1ccc(S(=O)(=O)Nc2ccc3c(c2)CC(=O)N([C@H](C)CO)C[C@@H](C)[C@H](CN(C)Cc2ccc(-c4ccccc4)cc2)O3)cc1	-	95	-
OCc1nnn(-c2ccc(Br)cc2)c1CO	-	-	.
C[C@H](CO)N1C[C@H](C)[C@@H](CN(C)Cc2ccccc2)Oc2c(NC(=O)Nc3ccccc3)cccc2C1=O	-	103	-
O=C(CC1(O)C(=O)N(Cc2ccccc2)c2ccc(Cl)cc21)c1ccc2c(c1)OCCO2 (stereo unspecified)	-	-	.
O=C(c1ccco1)N1N=C2c3ccccc3CCC2C1c1ccc(F)cc1 (stereo unspecified)	-	-	-
C[C@H]1CN([C@@H](C)CO)C(=O)c2cccc(NC(=O)Nc3ccc(C(F)(F)F)cc3)c2O[C@H]1CN(C)Cc1ccc(-c2ccccc2)cc1	-	-	-
C[C@H](CO)N1C[C@H](C)[C@H](CN(C)Cc2ccc3c(c2)OCO3)Oc2ccc(NC(=O)CCCCCC(=O)Nc3ccccc3N)cc2C1=O	-	-	.
CC(=O)CCc1c(C)[nH]c2ccccc2c1=O	-	-	.
COc1cc(C2NC(=S)NC(C)=C2C(=O)Nc2ccccc2C)c(Br)cc1OCC(=O)O (stereo unspecified)	-	-	.
COc1ccc(-n2c(SCC(=O)Nc3ccc(Cl)cc3Cl)nnc2-c2ccccc2)cc1	-	-	.
O=C1C(=O)N(CCCN2CCOCC2)C(c2cccnc2)C1C(=O)c1cc2ccccc2o1 (stereo unspecified)	-	-	.
CCN1CCN(c2c(Cl)cccc2NC(=O)c2ccc(-c3ccccc3[N+](=O)[O-])o2)CC1	-	?	.
COc1ccc(NC(=O)Nc2ccc3c(c2)CC(=O)N([C@@H](C)CO)C[C@@H](C)[C@@H](CN(C)Cc2ccc(C(=O)Nc4ccccc4N)cc2)O3)cc1	-	86	.
C[C@H](CO)N1C[C@H](C)[C@@H](CN(C)C(=O)Nc2ccc(F)cc2)Oc2c(NC(=O)Nc3cccc4ccccc34)cccc2C1=O	-	-	-
COC(=O)/C=C1/C(=O)N/C(=N\c2nc(C)cc(C)n2)N1c1cccc(C)c1	-	-	-
COc1ccc(NC(=O)Nc2ccc3c(c2)CC(=O)N([C@H](C)CO)C[C@@H](C)[C@@H](CN(C)S(=O)(=O)c2ccc(C)cc2)O3)cc1	-	-	.
COc1cc(NC(=O)COc2ccc(Cl)cc2Cl)ccc1NC(=O)c1ccccc1Cl	-	-	.
Cc1ccc(C)c(OCCNS(=O)(=O)c2cc([N+](=O)[O-])ccc2C)c1	-	-	.
C[C@@H]1CCCCO[C@@H](CN(C)Cc2ccc(C(=O)Nc3ccccc3N)cc2)[C@@H](C)CN([C@H](C)CO)C(=O)c2cc(NC(=O)c3ccncc3)ccc2O1	-	-	.
COC(=O)c1ccccc1NC(=O)C(C)NS(=O)(=O)c1ccc(F)cc1 (stereo unspecified)	-	-	.
C/C(=C\c1ccc(C(=O)O)cc1)c1ccc2c(c1)C(C)(C)CCC2(C)C	-	-	66
C[C@@H]1CN([C@H](C)CO)C(=O)c2cccc(NC(=O)Nc3ccc(C(F)(F)F)cc3)c2O[C@@H]1CN(C)CC1CCCCC1	-	-	-
COc1ccc(-n2c(SCC(=O)Nc3cc(NC(C)=O)ccc3OC)nc3ccccc3c2=O)cc1	-	-	.
SMILES	MITF inhib	NOMO-1 viab	Hedgehog inh
CC(C)=CCc1c2c(c3occ(-c4ccc(O)cc4)c(=O)c3c1O)C=CC(C)(C)O2	-	106.6	-
COc1ccc(-c2noc(CN(C(=O)c3ccc(C)c([N+](=O)[O-])c3)C(C)C)n2)cc1	-	-	.
C[C@@H]1CN([C@@H](C)CO)C(=O)Cc2cc(NC(=O)Nc3ccc(C(F)(F)F)cc3)ccc2O[C@@H]1CN(C)C	-	-	-
C[C@H]1CN([C@@H](C)CO)C(=O)c2cccc(NC(=O)CCCCCC(=O)Nc3ccccc3N)c2O[C@@H]1CN(C)Cc1ccc2c(c1)OCO2	-	121.4	.
C[C@H]1CN([C@@H](C)CO)C(=O)Cc2cc(NC(=O)Nc3ccc(C(F)(F)F)cc3)ccc2O[C@H]1CN(C)S(=O)(=O)c1ccc(Cl)cc1	-	115	?
C[C@@H]1CN([C@@H](C)CO)C(=O)c2cc(NC(=O)c3ccncc3)ccc2O[C@@H]1CN(C)Cc1ccc(Oc2ccccc2)cc1	-	-	84.3
C[C@@H]1CN([C@@H](C)CO)C(=O)c2cc(NC(=O)C3CC3)ccc2O[C@@H]1CN(C)Cc1ccc(C(=O)Nc2ccccc2N)cc1	-	105	.
N#Cc1cc2c(nc1SCCS(=O)(=O)c1nc3ccccc3s1)CCCC2	-	111.8	.
COc1ccc(CCNC(=O)CSc2nc3ccccc3nc2N2CCCC2)cc1OC	-	-	-
O=C1c2ccccc2C(=O)N1CCc1nc2ccccc2c(=O)n1-c1nc2ccccc2s1	-	-	.
C[C@@H]1CN([C@@H](C)CO)C(=O)c2cc(NC(=O)Nc3ccc(F)cc3)ccc2O[C@H]1CN(C)C(=O)Nc1ccc(F)cc1	-	-	-
CN(C)CCCNc1ncnc2c1sc1nc(N3CCOCC3)c3c(c12)CCC3	-	98	.
O=C(CCCN1C(=O)c2ccccc2C1=O)Nc1ccc(F)c(Cl)c1	-	-	.
COC(=O)CNC(=O)c1cc2nc(-c3ccc(C)c(C)c3)cc(C(F)(F)F)n2n1	-	-	.
C[C@H](CO)N1C[C@H](C)[C@@H](CN(C)C(=O)Nc2ccc(F)cc2)Oc2c(NC(=O)Nc3ccc(C(F)(F)F)cc3)cccc2C1=O	-	-	-
C[C@H](CO)N1C[C@H](C)[C@@H](CN(C)C(=O)Nc2ccc(C(F)(F)F)cc2)Oc2ccc(NC(=O)Nc3ccc(F)cc3)cc2C1=O	-	-	-
CSc1sc(C(=O)Sc2ccccc2)cc1S(=O)(=O)C(C)C	-	106	-
C[C@@H]1CN([C@@H](C)CO)C(=O)c2cc(NC(=O)Nc3ccc(C(F)(F)F)cc3)ccc2O[C@@H]1CN(C)C(=O)NC1CCCCC1	-	107.4	-
C[C@@H]1CN([C@@H](C)CO)C(=O)Cc2cc(NS(=O)(=O)c3ccc(F)cc3)ccc2O[C@@H]1CN(C)Cc1ccc(C(=O)Nc2ccccc2N)cc1	-	112.1	.
CCn1c2ccccc2c2cc(NC(=O)CN(C)S(=O)(=O)c3ccccc3)ccc21	-	-	.
CC(C)(O)[C@@H]1Cc2cc3ccc(=O)oc3cc2O1	-	-	-
COc1ccc(S(=O)(=O)N(CC(=O)O)c2ccc(F)cc2)cc1	-	-	.
C[C@@H]1CN([C@@H](C)CO)C(=O)c2cc(NS(=O)(=O)c3ccc(Cl)cc3)ccc2O[C@H]1CN(C)Cc1ccc(C(F)(F)F)cc1	-	107.1	.
COc1ccc(NC(=O)CC2NCCNC2=O)cc1 (stereo unspecified)	-	-	.
COc1ccc(C2(CNC(=O)CC#N)CCCC2)cc1OC	-	-	.
C/C(=C/CCC(CO)C1CCC2(C)C3CCC4C(C)(C)C(OC5OC(CO)C(O)C(O)C5O)CCC45CC35CCC12C)COC1OC(COC2OC(CO)C(O)C(O)C2O)C(O)C(O)C1O (stereo unspecified)	-	-	-
